# Assay results as given in ChEMBL document CHEMBL3988442, “University of Dundee, Small-Polar-MMV Screening Library” (2021).
# Biological target: T1, Methionyl-tRNA synthetase, putative (Leishmania donovani (strain BPK282A1)) (UniProt E9BF75)
# T1 sequence (whole entry): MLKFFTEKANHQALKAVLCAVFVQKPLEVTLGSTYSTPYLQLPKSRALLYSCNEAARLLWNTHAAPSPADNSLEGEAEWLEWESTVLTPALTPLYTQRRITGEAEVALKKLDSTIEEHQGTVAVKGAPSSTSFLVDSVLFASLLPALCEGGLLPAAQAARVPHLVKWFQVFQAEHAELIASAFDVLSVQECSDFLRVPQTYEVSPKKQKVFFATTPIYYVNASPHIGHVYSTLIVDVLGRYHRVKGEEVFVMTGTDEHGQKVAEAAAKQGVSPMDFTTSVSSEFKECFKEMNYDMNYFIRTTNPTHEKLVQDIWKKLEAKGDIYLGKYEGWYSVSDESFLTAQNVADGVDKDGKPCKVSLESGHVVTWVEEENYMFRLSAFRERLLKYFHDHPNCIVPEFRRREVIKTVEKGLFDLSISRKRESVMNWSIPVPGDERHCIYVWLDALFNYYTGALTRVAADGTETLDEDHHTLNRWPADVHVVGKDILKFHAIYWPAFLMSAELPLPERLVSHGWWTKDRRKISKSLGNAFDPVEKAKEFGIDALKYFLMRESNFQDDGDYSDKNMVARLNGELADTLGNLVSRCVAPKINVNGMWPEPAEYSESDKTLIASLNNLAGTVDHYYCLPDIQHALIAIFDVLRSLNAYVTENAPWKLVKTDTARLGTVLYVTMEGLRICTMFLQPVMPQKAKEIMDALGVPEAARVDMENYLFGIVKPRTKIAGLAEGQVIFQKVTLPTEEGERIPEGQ
# Test: Leishmania donovani Methionine tRNA synthetase (LdMetRS):v7. Dose response assay
# Type: functional
# Set-up: conc 80 nM, time 150 minutes
compound,measurement,setting,value
OC1CCc2cc(Cl)cc(Cl)c21 (stereo not given),PXC50,MAX_EFFECT 6.26349892,< 3
same,PXC50,MAX_EFFECT 9.69581749,< 3
Cc1ccc(-c2ncc(CNc3cnccc3CO)s2)cc1,PXC50,MAX_EFFECT 7.042253521,< 4
same,PXC50,MAX_EFFECT 10.18518519,< 4
CCn1cc(-c2cc(C(F)(F)F)nc(NC3CCCC3)n2)c(C)n1,PXC50,MAX_EFFECT 6.788511749,< 4
same,PXC50,MAX_EFFECT 7.571801567,< 4
Cc1ccc(-c2cc(C(F)(F)F)nc(N3CCOCC3)n2)s1,PXC50,MAX_EFFECT 10.18276762,< 4
same,PXC50,MAX_EFFECT 14.09921671,< 4
Cc1cc2c(N3CCOCC3)nc(-c3cccnc3)nc2s1,PXC50,MAX_EFFECT 2.18579235,< 4
same,PXC50,MAX_EFFECT 5.347593583,< 4
Cc1sc2nc(CN(C)Cc3ccc(C(F)(F)F)cc3)nc(N)c2c1C,PXC50,MAX_EFFECT 10.05291005,< 4
same,PXC50,MAX_EFFECT 12.8,< 4
Cc1nc(NCCCC(=O)O)c2c3c(sc2n1)CCCC3,PXC50,MAX_EFFECT 9.823677582,< 4
same,PXC50,MAX_EFFECT 10.43256997,< 4
Cc1nc2c(-c3nc(-c4ccccc4N)n[nH]3)cccn2c1C,PXC50,MAX_EFFECT 15.34883721,< 4
same,PXC50,MAX_EFFECT 20.27972028,< 4
COCc1nc(N(C)CC(=O)N(C)C)c2c(-c3ccccc3)csc2n1,PXC50,MAX_EFFECT 3.778337531,< 4
same,PXC50,MAX_EFFECT 3.816793893,< 4
Cc1nc(NCC(=O)O)c2cc(-c3ccccc3)sc2n1,PXC50,MAX_EFFECT 8.533333333,< 4
same,PXC50,MAX_EFFECT 10.58201058,< 4
O=C(NC1CCCC1)c1ccc2ccc(N3CCCCC3)n2c1,PXC50,MAX_EFFECT 36.52968037,< 4
same,PXC50,MAX_EFFECT 39.81132075,< 4
CCC(CO)Nc1nc(CSc2ccccc2)nc2sc3c(c12)CCC3 (stereo not given),PXC50,MAX_EFFECT 27.86885246,< 4
same,PXC50,MAX_EFFECT 29.94652406,< 4
Cc1sc2nc(CCN)nc(N3CCS(=O)(=O)CC3)c2c1C,PXC50,MAX_EFFECT 6.266318538,< 4
same,PXC50,MAX_EFFECT 7.049608355,< 4
CS(=O)(=O)Nc1cccc2c(=O)cc(C(=O)NCC3CCCCC3)oc12,PXC50,MAX_EFFECT 0.797448166,< 4
same,PXC50,MAX_EFFECT 2.111324376,< 4
CCc1nc(N2CCN(c3ncccn3)CC2)c2cc(CC)sc2n1,PXC50,MAX_EFFECT 23.46666667,< 4
same,PXC50,MAX_EFFECT 25.3968254,< 4
O=C(NCC1(O)CCCCC1)c1cc(=O)c2ccc(F)c(O)c2o1,PXC50,MAX_EFFECT 5.582137161,< 4
same,PXC50,MAX_EFFECT 7.485604607,< 4
CCc1nc(NCCO)c2c3c(sc2n1)CCC3,PXC50,MAX_EFFECT 3.274559194,< 4
same,PXC50,MAX_EFFECT 5.852417303,< 4
Cc1nc(N2CCN(C(=O)C3CC3)CC2)c2c3c(sc2n1)CC(C)CC3 (stereo not given),PXC50,MAX_EFFECT 43.2160804,< 4
same,PXC50,MAX_EFFECT 47.91154791,< 4
Cc1nc(NC(C)C(=O)O)c2c3c(sc2n1)CCCC3 (stereo not given),PXC50,MAX_EFFECT 7.035175879,< 4
same,PXC50,MAX_EFFECT 8.5995086,< 4
CN(C(=O)c1ccc2ccc(N3CCN(S(C)(=O)=O)CC3)n2c1)C1CCCC1,PXC50,"BOTTOM 0.289643944, HILLSLOPE 2.293493597, MAX_EFFECT 58.37320574, TOP 59.73308371",5.01
same,PXC50,"BOTTOM 8.176661161, HILLSLOPE 2.054643886, MAX_EFFECT 62.15722121, TOP 64.55497205",4.82
Cn1ccnc1CN1CCC(F)(F)C2(CCN(c3cccnc3)C2)C1 (stereo not given),PXC50,MAX_EFFECT 9.719626168,< 4
same,PXC50,MAX_EFFECT 11.33786848,< 4
O=C1CC[C@@H](COc2cccc(F)c2Oc2ccc(Cl)cc2)N1,PXC50,MAX_EFFECT 7.462686567,< 4
same,PXC50,MAX_EFFECT 9.316770186,< 4
Cc1cc(C(F)(F)F)nc(N2CCN(Cc3nccn3C)CC2)n1,PXC50,MAX_EFFECT 3.571428571,< 4
same,PXC50,MAX_EFFECT 6.313131313,< 4
Cc1nc(NCCCS(N)(=O)=O)c2c3c(sc2n1)CCC3,PXC50,MAX_EFFECT 5.319148936,< 4
same,PXC50,MAX_EFFECT 8.29015544,< 4
CC(C)C[C@@H](COc1cccc(F)c1Oc1ccc(Cl)cc1)NS(C)(=O)=O,PXC50,MAX_EFFECT 6.609808102,< 4
same,PXC50,MAX_EFFECT 8.902691511,< 4
O=C(NCC1CCCCC1)c1cc(=O)c2ccc(F)c(O)c2o1,PXC50,MAX_EFFECT 5.182341651,< 4
same,PXC50,MAX_EFFECT -0.4784689,< 4
CCc1nc(N2CCCC(C(=O)O)C2)c2c3c(sc2n1)CCC3 (stereo not given),PXC50,MAX_EFFECT 18.93939394,< 4
same,PXC50,MAX_EFFECT 20.91836735,< 4
CS(=O)(=O)N1CCN(CC2OB(O)c3ccccc32)CC1 (stereo not given),PXC50,MAX_EFFECT 11.13207547,< 4
same,PXC50,MAX_EFFECT 15.06849315,< 4
Cc1sc2nc(-c3cccs3)nc(N(C)CC(=O)N3CCCC3)c2c1C,PXC50,MAX_EFFECT 37.40458015,< 4
same,PXC50,MAX_EFFECT 42.06549118,< 4
CCOC(=O)c1sc2nc(CN3CCCCC3)nc(NC3CC3)c2c1C,PXC50,MAX_EFFECT 16.58291457,< 4
same,PXC50,MAX_EFFECT 18.42751843,< 4
